Screen size: about 120,000 compounds; fewer than 10 were called active. Roughly 4% stayed inconclusive and do not appear here. Calls follow the shape of the dose curve; as a rule, active = well fitted curve in the direction sought with a large enough effect in the signal ratio (not every such curve was filed as active); inconclusive = small, poorly fitted or top-dose-only effect, or a change in a side signal; inactive = no such curve, though single readings can be large or run the other way; the % refers to the signal ratio. A selection follows.
biological target: Inositol monophosphatase 1 (Rattus norvegicus) (UniProt P97697); assay: qHTS Assay for Identifying the Cell-Membrane Permeable IMPase Inhibitors; details: CHO-M1 cells, HTRF TR-FRET ratio; series mostly up to 46.1 µM;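 also: higher means more IMPase inhibition seen as more IP1 and lower FRET ratio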
Sequence (P97697 whole entry, looked up): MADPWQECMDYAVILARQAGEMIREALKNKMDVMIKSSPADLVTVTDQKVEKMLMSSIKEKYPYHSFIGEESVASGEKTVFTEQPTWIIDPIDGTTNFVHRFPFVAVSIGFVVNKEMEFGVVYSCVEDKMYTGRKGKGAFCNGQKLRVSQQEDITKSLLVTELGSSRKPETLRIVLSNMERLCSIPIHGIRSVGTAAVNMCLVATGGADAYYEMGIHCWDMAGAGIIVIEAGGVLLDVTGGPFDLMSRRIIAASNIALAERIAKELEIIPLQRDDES
From the text: NCGC IMPase Assay Overview
Lithium has been widely used for the treatment of bipolar disorder. But lithium has a narrow therapeutic index and it can cause side effects such as thirst, weight gain, tremor, polyuria and memory problems. Although the mechanism for lithium action in treatment of bipolar disorder is still not fully understood, inhibition of inositol monophosphatase (IMPase) and the subsequent depletion of the inositol pool in living cells have been implicated as the primary therapeutic benefit of lithium therapy. Therefore, a selective IMPase inhibitor with reduced side effects might be a good drug candidate to replace lithium for the treatment of bipolar disorder. Several IMPase inhibitors have been discovered previously. However, they are not suitable for therapeutic use because of their poor cell membrane penetrability or oral bioavailability; the development of new cell-permeable IMPase inhibitors is needed.
IMPase catalyzes the hydrolysis of inositol-1-phosphate (IP1) to release free inositol. Binding of an agonist to a Gq coupled GPCR results in the activation of PLC, which hydrolyzes the PIP2 to form inositol-1,4,5-trisphosphate (IP3) and diacyl glycerol (DAG). While DAG activates protein kinase C (PKC), IP3 triggers the elevation of intracellular free Ca2+. The IP3 is very rapidly inactivated by hydrolysis to IP2, IP1 and then inositol by a series of enzymes including IMPase. Free inositols are used for synthesis of PI and thus start another inositol cycle.
To identify new cell-permeable IMPase inhibitors, we developed a cell-based IMPase assay in which the cytosolic IP1 is measured by a time-resolved fluorescence resonance energy transfer (TR-FRET) assay. In this assay, an IP1 specific antibody is used to detect the labeled IP1 tracer. When the cell lysate contains the elevated IP1 due to the inhibition of IMPase, the TR-FRET between the labeled antibody and IP1 tracer is disrupted resulting in a reduction in the total signal. Since the TR-FRET is used, this cell-based assay is a homogenous assay without cell wash and medium change that is suitable for assay miniaturization and HTS.
NCGC IMPase Assay Protocol Summary
A Chinese hamster ovary (CHO) cell line stably expressing the M1 receptor (CHO-M1) was obtained from ATCC and maintained in F-12 Kaighn's media (Invitrogen, Carlsbad, CA, 21127) supplemented with 10 % FBS, 100 units/ml penicillin, 100 ug/ml streptomycin and 250 ug/ml geneticin at 37C, 5% CO2 in a humidified atmosphere. Before the assay, aliquots of cells were frozen and stored at -135C. The assay was performed in 1536-well format. Data are reported for both the ratio of the two emission wavelengths, and also for the component 'donor' channel, Em2=620. […] AC50 values were determined from concentration-response data modeled with the standard Hill equation.
IMPase 1536-well assay protocol:
(1) Plate 4 ul/well (2000 cells) of cell suspension from frozen CHO-M1 Cells in white, tissue culture treated 1536-well plates that are cultured at 37C, 5 % CO2 for 16 to 30 hours.
(2) Add 23 nl/well of compound in DMSO solution. The final titration for each compound was between 0.6 nM and 46 uM.
(3) Add 1 ul of carbachol (50 uM in stimulation buffer containing10mM HEPES, 1mM CaCl2, 0.5 mM MgCl2, 4.2 mM KCl, 146 mM NaCl, 5.5 mM glucose, 50mM LiCl, pH 7.4.
(4) Incubation at 37C, 5 % CO2 for 30 min.
(5) Add 1 ul/well of d2-conjugated IP1 (d2-IP1) and 1 ul/well of Eu+ cryptate conjugated anti-IP1 antibody (Eu+-Ab) prepared in the cell lysis buffer, both from the IP-One kit (Cisbio, MA).
(6) Incubate at room temperature for 10 minutes.
(7) Detect the assay plate (Ex = 320, Em1 =665 and Em2 620) in a ViewLux plate reader.
inositol monophosphatase, IMPase, IMPase inhibitor, lithium, bipolar disorder, IP-One, HTRF, qHTS, NIH roadmap, NCGC
Note: In the gene ID and protein GI references for this assay, rat IMPase is referenced instead of hampster as hamster accession numbers were not available.

outcome, inactive:
CC1=C(C(=O)Nc2ccccc2)C(c2ccc(C)cc2)n2nc(SCc3ccccc3C)nc2N1 (stereo unspecified), FC(F)(F)c1cc(Nc2nc3ccccc3c3nncn23)ccc1Cl, CCCSc1nc2sc3c(c2c(=O)n1-c1cccc(Br)c1)CC(C)(C)OC3, COc1cccc(OCCn2c(-c3ccc(Br)cc3)nc3ccccc3c2=O)c1, CCOC(=O)c1c(N)n(-c2cccc(C)c2C)c2nc3ccccc3nc12, Cc1ccc(NC(=O)c2sc3nc(N)c(C#N)cc3c2N)cc1, Cc1ccc2nc(-c3ccc(C)c(NC(=O)Cc4ccccc4)c3)oc2c1, CN(Cc1ccccc1)C(=O)CCS(=O)(=O)c1cc(Br)cc2c1N(C(=O)C1CC1)CC2, COC(=O)c1ccc(OCC(O)CN(CCO)CC(O)Cn2ccc3ccccc32)cc1 (stereo unspecified), COc1cccc(C(=O)NC2(C(F)(F)F)C(=O)Nc3c2c(=O)[nH]c(=O)n3-c2ccc(C)cc2)c1 (stereo unspecified), COC(=O)c1c(NC(=O)C(C)Oc2ccc(Cl)c(C)c2)sc(C)c1C (stereo unspecified), O=C(NCCCN1CCN(c2cccc(Cl)c2)CC1)c1nnc(Cc2ccc(F)cc2Cl)o1, CCC(=O)NCc1cc(-c2nn(C)c(=O)c3ccccc23)ccc1OC, CCCn1c(C)cc(/C=C(\C#N)C(=O)OCC(=O)Nc2cc(OC)c(OC)c(OC)c2)c1C, COc1ccc2nc(SCc3ccccc3)nc(C)c2c1, COc1ccc(-c2cc(C(F)(F)F)nc(SCC(=O)N(C)Cc3ccccc3)n2)cc1OC, O=C(COC(=O)c1cc([N+](=O)[O-])ccc1NCc1ccccc1)NC1CCCCC1, CCCn1c(=N)n(CC(O)COc2ccccc2OC)c2ccccc21 (stereo unspecified), COc1cccc(-c2nnc(SCC(=O)N3CCC(C)CC3)o2)c1, Cc1cc(C)cc(NC(c2nnc(-c3cccc(F)c3)o2)c2ccc(F)cc2Cl)c1 (stereo unspecified), CCn1c2ccccc2c2cc(NC(=O)COc3ccc(C)cc3C)ccc21, Cc1cccc(N2CCN(C(=O)c3ccc(Nc4nc5ccccc5n5nnnc45)cc3)CC2)c1C, O=C(Nc1ccc(Oc2ccccc2)cc1)C1CCN(S(=O)(=O)c2ccc(Cl)cc2)CC1, CCOC(=O)c1cnc2c(C)cc(Cl)cc2c1NCCc1ccc(OC)c(OC)c1, C/C(CC1CC(C)(C)OC1=O)=N/Nc1nc(-c2ccccc2)cs1 (stereo unspecified), Cc1ccc(C)c(N2CCN(C(=O)C3CCC(CNS(=O)(=O)c4cccs4)CC3)CC2)c1 (stereo unspecified), CCc1nc2nc(C)cc(Nc3ccc(F)c(Cl)c3)n2n1, Cn1c(=O)c2c(nc(SCC(=O)Nc3ccc(F)cc3)n2Cc2ccc(Cl)cc2)n(C)c1=O, COc1ccc(NC(=O)C2CCCN(S(=O)(=O)c3c(C)[nH]c(=O)[nH]c3=O)C2)c(OC)c1 (stereo unspecified), OCC(CO)(CO)NCc1ccc(-c2ccccc2)cc1, CCCCCCCCC(=O)NCCOc1ccccc1, Cc1cc(NC(=O)C2CCC(CNS(=O)(=O)c3ccc(Br)s3)CC2)ccc1Br (stereo unspecified), C[n+]1ccccc1C1CCCC/C1=N\Nc1ccc([N+](=O)[O-])cc1[N+](=O)[O-] (stereo unspecified), CC1=C(C(=O)OCC2CCCCC2)C(c2c(F)cccc2Cl)CC(=O)N1 (stereo unspecified), CCN(C(=O)COC(=O)c1cc(NS(=O)(=O)c2ccc(Cl)c([N+](=O)[O-])c2)ccc1O)C1CCCCC1, COC(=O)c1cc(NC(=O)CCS(=O)(=O)c2cc(Br)cc3c2N(C(=O)C2CC2)CC3)cc(C(=O)OC)c1, COc1ccccc1CN(C)C(=O)C1(c2ccc(Cl)cc2)CC1, COc1ccc(OC)c(NC(=O)C2CCN(S(=O)(=O)c3ccc(C)cc3)CC2)c1, COc1cc(/C=N/NC(=O)CCc2n[nH]c(=O)[nH]c2=O)ccc1O, CCCCSc1ncnc2c1sc1nc(N3CCOCC3)c3c(c12)CCCC3, Cc1c(Cl)c([N+](=O)[O-])nn1CCCC(=O)NC(C)c1ccccc1 (stereo unspecified), Cc1cc(C)cc(OCC(=O)Nc2c(C(=O)c3ccccc3)oc3ccccc23)c1, CCN(Cc1ccccc1)Cc1c(O)ccc2c(=O)c(-c3ccc(Cl)cc3Cl)coc12, Cn1c(=O)c2c(ncn2CC(=O)Nc2cccc(C(F)(F)F)c2)n(C)c1=O, CSCCC(NC(=O)c1cc([N+](=O)[O-])cc([N+](=O)[O-])c1)c1nc2ccccc2[nH]1 (stereo unspecified), CCOc1cc(NC(=S)NCCCOC)c(OCC)cc1NC(=O)c1ccco1, O=C(CN1CCc2ccccc21)NC(c1ccccc1)c1ccccc1, CCOC(=O)CC(NC(=O)C1c2ccccc2Oc2ccccc21)c1ccc(C)cc1 (stereo unspecified), O=C(COC(=O)CSc1nnc(-c2ccc(Cl)cc2)o1)Nc1cc(Cl)cc(Cl)c1, Cc1ccc(-c2nnc(Nc3ccc(OCC(N)=O)cc3)c3ccccc23)cc1S(=O)(=O)NCC1CCCO1 (stereo unspecified), CCOC(=O)c1ccc(-c2ccc(/C=C(\C#N)C(=O)Nc3ccc(OCC)cc3)o2)cc1, Cc1ccc(-n2c(SCC(=O)N3c4ccccc4Sc4ccccc43)nnc2-c2ccncc2)cc1, CCn1c2ccccc2c2cc(CN3CCN(Cc4cccc(Cl)c4)CC3)ccc21, O=C(Cc1ccc(Cl)cc1)Nc1ccc2nn(-c3ccc(Cl)cc3)nc2c1, CCNC(=S)N1CCC(c2nc3cc(C)c(C)cc3[nH]2)CC1, Cc1cc(Cl)ccc1OCC(=O)N(Cc1ccc(N(C)C)cc1)C1CCS(=O)(=O)C1 (stereo unspecified), CCNS(=O)(=O)c1ccc(NC(=O)CSc2nc(-c3ccco3)cc(C(F)(F)F)n2)cc1, N#C/C(=C\c1cccc(F)c1)c1nc(-c2cc3c(ccc4ccccc43)oc2=O)cs1, Cc1ccc(N2CC(c3nnc(Cc4ccccc4Cl)o3)CC2=O)cc1 (stereo unspecified), Cc1ccc(C(=O)Nc2nc(-c3ccccc3)ns2)cc1, Cc1ccc(-n2c3nc(=O)[nH]c(=O)c-3cc3c(Cl)cccc32)cc1, COC(=O)c1c(C)oc2ccc(N(C(=O)Oc3ccccc3)S(=O)(=O)c3ccccc3)cc12, CCC(C(=O)OCC(=O)Nc1c(Cl)cc(Cl)cc1Cl)c1ccccc1 (stereo unspecified), CCn1c(=O)c(=O)n(CC)c2cc(N3CCCCC3)c(NC(=O)c3ccc(Cl)cc3)cc21, COc1ccc(NC(=O)Cn2c(=O)n(Cc3ccc(C(=O)NCc4ccccc4Cl)cc3)c(=O)c3ccccc32)cc1, CC1=Nc2cc(C(=O)N3CCC(C)CC3)ccc2Sc2ccc(Cl)cc21, COCCNC(=O)c1ccc2c(c1)N=C(C)c1cc(C)ccc1S2, Cc1cccc(C)c1OCC(=O)NC(Cc1c[nH]c2ccccc12)C(=O)O (stereo unspecified), COc1ccc(-c2csc3ncnc(Oc4ccc5c(C)cc(=O)oc5c4)c23)cc1, CC(C)(C)C(=O)NC(NC(=S)Nc1ccc(S(N)(=O)=O)cc1)C(Cl)(Cl)Cl (stereo unspecified), CCOC(=O)c1cnc2ccc(F)cc2c1Nc1ccc2c(c1)OCCO2, COc1ccc(CNC(=O)CCCn2nc(C)c([N+](=O)[O-])c2C)cc1, Cc1cc[n+](-c2[nH]c(=O)sc2/C=N/NC(=O)c2ccccc2[O-])cc1C, COc1ccc(-c2noc(CCC(=O)N(C)c3ccccc3C)n2)cc1, CCOC(=O)c1c(C)n(S(=O)(=O)c2ccc(C)cc2C)c2ccc(NS(=O)(=O)c3ccc(C)cc3C)cc12, CCC1CCCCN1C(=S)Nc1ccc(SC(F)F)cc1 (stereo unspecified)
